# In ChEMBL document CHEMBL1157539, “Thousands of chemical starting points for antimalarial lead identification” (Nature, 2010):
# System: Plasmodium falciparum
# Experiment: GSK_TCMDC: Inhibition of Plasmodium falciparum 3D7 in whole red blood cells, using parasite LDH activity as an index of growth. Test compounds present at 2uM
# Type: functional
row,SMILES,Inhibition [%]
1,CC12CC3CC(C)(C1)CC(Nc1nc(N4CCOCC4)nc4ccccc14)(C3)C2,95
2,CC(C)CNCc1cccc(-c2ccccc2CNC2CCN(Cc3ccccc3)CC2)c1.O=C(O)C(F)(F)F,100
3,OCCOCn1cnc2cnc(N[C@H]3OC[C@H](O)[C@@H](O)[C@@H]3O)nc21,82
4,COc1cc2ccccc2c(CNCCCCCCNCc2c(OC)c(OC)cc3ccccc23)c1OC.CS(=O)(=O)O,95
5,COc1cc(C2NCC3(CCOCC3)c3cc4c(cc32)OCCO4)cc(OC)c1OC.Cl (stereo not given),95
6,CCCNCc1ccc(-c2ccc(CN(CCOC)C(=O)CCc3ccc(OC)cc3)cc2)nc1.O=C(O)C(F)(F)F,98
7,COc1cc(NC(=O)/C=C/c2ccccc2Cl)cc(OCCN2CCC(O)(c3ccccc3)CC2)c1.O=C(O)C(=O)O,100
8,O=C(NC(=O)c1ccccc1O)c1ccccc1O,97
9,FC(F)(F)c1cnc(Sc2nnc(-c3ccncc3)o2)c(Cl)c1,96
10,O=C(/C=C/c1ccc(-c2nc3ccc(Cl)cc3[nH]2)cc1)NCc1cccc(F)c1,99
11,CCCCCCCCc1c(C)nc(C)c(I)c1O,91
12,C=CCn1c(SCc2c(C)noc2C)nc2scc(-c3cccs3)c2c1=O,88
13,CCCCCCCCOc1c(OCC)cc(Cc2cnc(N)nc2N)cc1OCC,80
14,C=C1C(C(=O)OCC)=CN(CC)c2cc(O[C@@H]3CCN(C(=O)OC(C)(C)C)C3)ccc21,97
15,Cc1cc(=NN=Cc2cccc(Cl)c2)c2cc(F)ccc2[nH]1,100
16,O=C(Nc1ccc(-c2ccc(-c3nc4ccccc4[nH]3)cc2)cc1)Nc1ccc(Cl)c(Cl)c1,100
17,O=C(NCc1ccc(F)cc1)Nc1ccc(-c2ccc(-c3nc4ccccc4[nH]3)cc2)cc1,100
18,CC1CCN(c2nc(C(=O)NCCc3ccc(Cl)c(Cl)c3)c(C(C)C)s2)CC1.O=C(O)C(F)(F)F,88
19,CS(=O)(=O)c1ccc(CCNCc2ccc(-c3ccc(CN(C(=O)c4ccco4)C4CCN(Cc5ccccc5)CC4)cc3)nc2)cc1.O=C(O)C(F)(F)F,85
20,COc1ccccc1C(=O)N1CCN(Cc2cccs2)CC1,96

row,SMILES,Inhibition [%]
1,COCCNC(=O)C1CCN(C(c2ccc(Cl)cc2)c2ccc(Cl)cc2)CC1,86
2,COc1ccc2ncc(F)c([C@H](O)CN3CCC(NCc4cc5c(cn4)OCCO5)CC3)c2c1.Cl,100
3,COc1ccccc1C(=O)Nc1cccc(N2CCC(NCc3ccc(-n4cccn4)cc3)CC2)c1,86
4,Cc1ccc(-c2nc(N3CCN(C(=O)c4ccco4)CC3)c3ccccc3n2)cc1,90
5,Cn1ccnc1Sc1ncccc1[N+](=O)[O-],96
6,CCN(CC)CCON=Cc1cc(C)c2[nH]c3ccc(OCc4ccccc4)cc3c2c1C,98
7,CC(C)Oc1cc(-c2ccc(S(C)(=O)=O)cc2)nc(N(Cc2cccc(F)c2F)Cc2cccc(F)c2F)n1,100
8,COc1cc(Br)c(S(=O)(=O)n2cc(CN3CCC(N)CC3)c3cc(Cl)ccc32)cc1OC.O=C(O)C(F)(F)F,99
9,Cc1nc(N)nc(N)c1OCCCOc1ccccc1Br.Cl,94
10,CN1CCc2ccc(NC(=O)Nc3cccc(C(=O)c4ccccc4)c3)cc2C1,83
11,NS(=O)(=O)Cc1cccc(-c2ccnc3ccc(-c4cccc(S(N)(=O)=O)c4)cc23)c1,98
12,O=C(Nc1ccc(Br)cc1)Nc1ccc(Cn2ncc(N3CCCNCC3)c(Cl)c2=O)cc1.O=C(O)C(F)(F)F,87
13,CC(C)c1sc(-c2ccc(C(C)(C)C)cc2)nc1C(=O)NCCCN1CCCC1=O,96
14,O=C(Nc1cccc(C(F)(F)F)c1)c1cccc(S(=O)(=O)NCC2CCCN(Cc3ccccc3)C2)c1.O=C(O)C(F)(F)F (stereo not given),94
15,COC(=O)CNC(c1ccccc1)c1cc(Br)ccc1NC(=O)c1ccccc1Br (stereo not given),99
16,Cc1ccccc1C1CCN(c2ncc(C(=O)Nc3ccccc3)cc2Cl)CC1.O=C(O)C(F)(F)F,83
17,CCN1CCC(N(Cc2ccc(-c3ccc(C(F)(F)F)cc3)cc2)C(=O)CCCCn2c(CCc3cccc(F)c3F)nc(=O)c3ccccc32)CC1,90
18,NC(=O)c1ccsc1NC(=O)CNC(c1ccccc1)c1ccc(Cl)cc1 (stereo not given),83
19,COc1c(C2=CCN(CCCCNC(=O)c3ccc(-c4ccc(C#N)cc4)cc3)CC2)ccc2c1CCCC2,94
20,COc1ccccc1CCN1CCC(CN(C)Cc2ccc(O)c(Cl)c2)CC1,100

# System: Plasmodium falciparum
# Experiment: GSK_TCMDC: Inhibition of Plasmodium falciparum Dd2 in whole red blood cells, using parasite LDH activity as an index of growth. Test compounds present at 2uM
# Type: functional
row,SMILES,Inhibition [%]
1,CC12CC3CC(C)(C1)CC(Nc1nc(N4CCOCC4)nc4ccccc14)(C3)C2,14
2,CC(C)CNCc1cccc(-c2ccccc2CNC2CCN(Cc3ccccc3)CC2)c1.O=C(O)C(F)(F)F,39
3,OCCOCn1cnc2cnc(N[C@H]3OC[C@H](O)[C@@H](O)[C@@H]3O)nc21,0
4,COc1cc2ccccc2c(CNCCCCCCNCc2c(OC)c(OC)cc3ccccc23)c1OC.CS(=O)(=O)O,89
5,COc1cc(C2NCC3(CCOCC3)c3cc4c(cc32)OCCO4)cc(OC)c1OC.Cl (stereo not given),2
6,CCCNCc1ccc(-c2ccc(CN(CCOC)C(=O)CCc3ccc(OC)cc3)cc2)nc1.O=C(O)C(F)(F)F,29
7,COc1cc(NC(=O)/C=C/c2ccccc2Cl)cc(OCCN2CCC(O)(c3ccccc3)CC2)c1.O=C(O)C(=O)O,46
8,O=C(NC(=O)c1ccccc1O)c1ccccc1O,79
9,FC(F)(F)c1cnc(Sc2nnc(-c3ccncc3)o2)c(Cl)c1,96
10,O=C(/C=C/c1ccc(-c2nc3ccc(Cl)cc3[nH]2)cc1)NCc1cccc(F)c1,68
11,CCCCCCCCc1c(C)nc(C)c(I)c1O,77
12,C=CCn1c(SCc2c(C)noc2C)nc2scc(-c3cccs3)c2c1=O,34
13,CCCCCCCCOc1c(OCC)cc(Cc2cnc(N)nc2N)cc1OCC,0
14,C=C1C(C(=O)OCC)=CN(CC)c2cc(O[C@@H]3CCN(C(=O)OC(C)(C)C)C3)ccc21,94
15,Cc1cc(=NN=Cc2cccc(Cl)c2)c2cc(F)ccc2[nH]1,100
16,O=C(Nc1ccc(-c2ccc(-c3nc4ccccc4[nH]3)cc2)cc1)Nc1ccc(Cl)c(Cl)c1,100
17,O=C(NCc1ccc(F)cc1)Nc1ccc(-c2ccc(-c3nc4ccccc4[nH]3)cc2)cc1,98
18,CC1CCN(c2nc(C(=O)NCCc3ccc(Cl)c(Cl)c3)c(C(C)C)s2)CC1.O=C(O)C(F)(F)F,38
19,CS(=O)(=O)c1ccc(CCNCc2ccc(-c3ccc(CN(C(=O)c4ccco4)C4CCN(Cc5ccccc5)CC4)cc3)nc2)cc1.O=C(O)C(F)(F)F,38
20,COc1ccccc1C(=O)N1CCN(Cc2cccs2)CC1,1

row,SMILES,Inhibition [%]
1,COCCNC(=O)C1CCN(C(c2ccc(Cl)cc2)c2ccc(Cl)cc2)CC1,73
2,COc1ccc2ncc(F)c([C@H](O)CN3CCC(NCc4cc5c(cn4)OCCO5)CC3)c2c1.Cl,97
3,COc1ccccc1C(=O)Nc1cccc(N2CCC(NCc3ccc(-n4cccn4)cc3)CC2)c1,30
4,Cc1ccc(-c2nc(N3CCN(C(=O)c4ccco4)CC3)c3ccccc3n2)cc1,75
5,Cn1ccnc1Sc1ncccc1[N+](=O)[O-],2
6,CCN(CC)CCON=Cc1cc(C)c2[nH]c3ccc(OCc4ccccc4)cc3c2c1C,29
7,CC(C)Oc1cc(-c2ccc(S(C)(=O)=O)cc2)nc(N(Cc2cccc(F)c2F)Cc2cccc(F)c2F)n1,99
8,COc1cc(Br)c(S(=O)(=O)n2cc(CN3CCC(N)CC3)c3cc(Cl)ccc32)cc1OC.O=C(O)C(F)(F)F,32
9,Cc1nc(N)nc(N)c1OCCCOc1ccccc1Br.Cl,96
10,CN1CCc2ccc(NC(=O)Nc3cccc(C(=O)c4ccccc4)c3)cc2C1,16
11,NS(=O)(=O)Cc1cccc(-c2ccnc3ccc(-c4cccc(S(N)(=O)=O)c4)cc23)c1,42
12,O=C(Nc1ccc(Br)cc1)Nc1ccc(Cn2ncc(N3CCCNCC3)c(Cl)c2=O)cc1.O=C(O)C(F)(F)F,15
13,CC(C)c1sc(-c2ccc(C(C)(C)C)cc2)nc1C(=O)NCCCN1CCCC1=O,92
14,O=C(Nc1cccc(C(F)(F)F)c1)c1cccc(S(=O)(=O)NCC2CCCN(Cc3ccccc3)C2)c1.O=C(O)C(F)(F)F (stereo not given),3
15,COC(=O)CNC(c1ccccc1)c1cc(Br)ccc1NC(=O)c1ccccc1Br (stereo not given),77
16,Cc1ccccc1C1CCN(c2ncc(C(=O)Nc3ccccc3)cc2Cl)CC1.O=C(O)C(F)(F)F,83
17,CCN1CCC(N(Cc2ccc(-c3ccc(C(F)(F)F)cc3)cc2)C(=O)CCCCn2c(CCc3cccc(F)c3F)nc(=O)c3ccccc32)CC1,77
18,NC(=O)c1ccsc1NC(=O)CNC(c1ccccc1)c1ccc(Cl)cc1 (stereo not given),89
19,COc1c(C2=CCN(CCCCNC(=O)c3ccc(-c4ccc(C#N)cc4)cc3)CC2)ccc2c1CCCC2,82
20,COc1ccccc1CCN1CCC(CN(C)Cc2ccc(O)c(Cl)c2)CC1,52
